Drawing on PubChem BioAssay AID652105 (National Center for Advancing Translational Sciences (NCATS), 2013), this text covers max response for 55 compounds.

Molecules are shown by their SMILES. Among all 330,000 compounds or so, about 4,100 (1.2%) were called active. About 2% were inconclusive and are not listed. Rule for the calls: active = max response of -50% or lower; inconclusive = between -30% and -50%; inactive = -30% or higher. The list comes from a sample in which actives are over-represented; it also holds similar structures and randomly drawn compounds.
% is set by controls: 0 for no effect and ±100 for the full control effect.

Phosphatidylinositol 5-phosphate 4-kinase type-2 alpha (Homo sapiens), sequence (P48426 whole entry, looked up, canonical isoform): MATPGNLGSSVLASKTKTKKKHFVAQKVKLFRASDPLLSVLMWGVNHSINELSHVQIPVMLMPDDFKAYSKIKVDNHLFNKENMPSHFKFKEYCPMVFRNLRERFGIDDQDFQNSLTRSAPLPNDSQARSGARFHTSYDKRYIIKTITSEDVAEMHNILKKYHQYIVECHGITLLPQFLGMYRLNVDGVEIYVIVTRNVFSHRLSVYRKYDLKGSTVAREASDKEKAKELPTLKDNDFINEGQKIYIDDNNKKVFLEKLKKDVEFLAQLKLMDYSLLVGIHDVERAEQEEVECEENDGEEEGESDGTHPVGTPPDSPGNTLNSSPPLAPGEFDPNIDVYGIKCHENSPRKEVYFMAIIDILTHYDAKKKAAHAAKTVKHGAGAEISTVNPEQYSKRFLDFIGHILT

This test deals with Phosphatidylinositol 5-phosphate 4-kinase type-2 alpha (Homo sapiens) (UniProt P48426). In words: qHTS for Inhibitors of phosphatidylinositol 5-phosphate 4-kinase (PI5P4K). Note: value at the top dose of about 77 µM. The note with it: PI5P4Kalpha enzyme, ADP-Glo luminescence, 60 min; stronger effect = lower value. From the text:
In addition to finding PI5P, we discovered the type II phosphatidylinositol 5-phosphate 4-kinase (PI5P4K) family (alpha, beta, gamma isoforms) that catalyze the conversion of PI5P to PI(4,5)P2. Alternatively, PI(4,5)P2 can also be synthesized through phosphatidylinositol-4-phosphate (PI4P) by the type I phosphatidylinositol 4-phosphate 5-kinases (PI4P5K). These PI5P4K enzymes therefore represent one way by which cells can regulate endogenous PI5P levels and play important roles in insulin signaling and in stress responses.
This proposal aims to identify and optimize specific modulators of human PI5P4K, phosphatidylinositol-5-phosphate 4-kinase (Type II PIPK), a family of kinases that regulate AKT signaling and tumor cell growth. In this project we aim to identify inhibitors of human PI5P4K using a quantitative high-throughput screening approach against the MLSMR containing ~400,000 small molecules.
NIH Chemical Genomics Center [NCGC]
NIH Molecular Libraries Probe Centers Network [MLPCN]
Assay Submitter (PI): Atsuo Sasaki, Beth Israel Deaconess Medical Center
2 microL of PI5P4Kalpha/substrate buffer (columns 1-2, 5-48) are dispensed into Greiner white solid bottom 1536-well assay plates; column 3 receives only PI5P4Kalpha buffer as 0x substrate controls; column 4 receives only substrate buffer as 0x PI5P4Kalpha controls. Final assay buffer consists of 0.038 M HEPES pH 7.4, 0.28 mM EGTA, 0.1% CHAPS, and 5% DMSO (final concentration). Compounds are then transferred via Kalypsys pin tool equipped with 1536-pin array (10 nL slotted pins, V&P Scientific, San Diego, CA). Following addition of compound, 1 microL of ATP (5 microM final concentration, all columns) is added to initiate the reaction. ATP is diluted in an assay buffer consisting of 0.02 M HEPES pH 7.4, 60 mM MgCl2, 15 microM ATP, and 0.1% CHAPS. The plates are then incubated at room temperature for 60 minutes. ADP-Glo reagent 1 is added (2 microL) and plates incubated for 45 minutes, before ADP-Glo reagent 2 (4 microL) is added and plates incubated for 30 minutes. They are then transferred to a ViewLux high-throughput CCD imager (PerkinElmer) wherein single end-point measurements of luminescence are acquired using a clear filter.
For orientation: Quantitative high-throughput screening tests each substance at several concentrations.
Turning to `O=C1CC(=O)N(Cc2ccccc2)C(=O)N1CCCCCCN1C(=O)CC(=O)N(Cc2ccccc2)C1=O`, the max response was -68.4% (active).
As to `O=c1c2ccccc2nc(CBr)n1-c1ccc(Cl)cc1`, the max response was -9.65% (inactive).
`CCCCC(=O)N/N=C/c1c(O)n(-c2ccccc2)c(=O)[nH]c1=O`: the max response is -1.14% (inactive).
On to `COc1cccc(C(c2nnnn2-c2ccc3c(c2)OCCO3)N2CCC3(CC2)C(=O)NCN3c2ccccc2)c1OC` (stereo not given), for which the max response was -0.4% (inactive).
Under `O=C(NCC1=C(c2ccc3ccccc3c2)C[C@@H]2CC[C@H]1N2Cc1ccco1)c1cccs1` stands -1.39% (inactive); under `C=CCN1C(=O)NC(=O)/C(=C/c2ccc(OCC(=O)Nc3ccc(C)cc3)cc2)C1=O`, -72.6% (active); under `S=C(NCCc1ccccc1)N1Cc2cc(N3CCOCC3)ccc2-n2nncc2C1`, -1.37% (inactive).
Turning to `c1ccc(N2Cc3ccccc3-n3nncc3C2)nc1`, the max response is -2.17% (inactive).
`CC(=CCOc1ccc2ccc(=O)oc2c1)C1=CC(=O)C(C)(C)O1`: the max response was 4.71% (inactive).
Under `Cc1ccccc1N1C(=O)NC(=O)/C(=C\c2cc(C)n(C)c2C)C1=O` stands 0.241% (inactive).
In the case of `O=C1NC(=O)C(Cc2ccccc2)C(=O)N1`, the max response is -28.7% (inactive).
As to `O=C1NC(=O)N(c2ccccc2)C(=O)/C1=C/c1ccc([N+](=O)[O-])s1`, the max response is -72.2% (active).
Under `COC(=O)C1=C(c2ccc(OCc3ccccc3)cc2)C[C@@H]2CC[C@H]1N2C(=O)NCc1cccc(F)c1` stands 0.749% (inactive); under `COC(=O)CN(CCCl)P1(=O)OCCCN1CCCl` (stereo not given), -2.26% (inactive).
For `CCn1cc(CN2CCCC(C(=O)c3cccc(C(F)(F)F)c3)C2)cn1` (stereo not given), the max response was 5.27% (inactive).
Under `CCOC(=O)[C@]12Cc3cc(OC)ccc3[C@H]1N(C(C)C)C(=O)c1ccccc12` stands 1.48% (inactive); under `CCC(=NCCc1ccccc1)c1c(O)n(C2CCCCC2)c(=O)[nH]c1=O`, -4.68% (inactive).
Take `O=P(OC1=CCCCC1)(c1ccccc1)c1ccccc1`: the max response is 1.07% (inactive).
Under `O=c1[nH]c2ccccc2n1C1CCN(C(c2ccnc3ccccc23)c2nnnn2Cc2ccccc2)CC1` (stereo not given) stands -3.14% (inactive); under `CCOC(=O)CNC(=O)N1Cc2cc(N3CCCCC3)ccc2-n2nncc2C1`, 7.51% (inactive).
Under `Cc1ncoc1C(=O)NCC1=C(c2cccc3ccccc23)C[C@@H]2CC[C@H]1N2Cc1ccco1` stands 7.08% (inactive).
Under `CCC(=NCCCO)c1c(O)n(-c2ccc(OC)cc2)c(=O)[nH]c1=O` stands 0.144% (inactive); under `COC(=O)C[C@H]1CC[C@H]2NC[C@@H](O)COC[C@@H]2O1`, -5.22% (inactive).
As for `O=c1[nH]c(=O)n(Cc2ccccc2)c(O)c1/C=N/Nc1c(F)c(F)c(F)c(F)c1F`, the max response was 4.31% (inactive).
Under `O=c1c2ccccc2[nH]c(=S)n1-c1cccc(Cl)c1` stands -8.39% (inactive).
Take `COC(=O)C1=C(c2ccc(OCc3ccccc3)cc2)C[C@@H]2CC[C@H]1N2C(=O)NCc1ccc(Cl)cc1`: the max response was 5.92% (inactive).
Under `COc1cccc(N2C(=O)NC(=O)/C(=C\c3ccc([N+](=O)[O-])s3)C2=O)c1` stands -64.2% (active); under `COc1ccc2c(c1)NP(=S)(c1ccccc1)N2` (stereo not given), -27.5% (inactive).
For the compound `O=C1NCN(c2ccccc2)C12CCN(C(c1cccs1)c1nnnn1C1CCCCC1)CC2` (stereo not given), the max response was -2.62% (inactive).
On to `O=C1NC(=O)C(C/C=C/c2ccccc2)C(=O)N1`, for which the max response is -78.1% (active).
On to `COc1ccc(NC(=O)N2Cc3ccccc3-n3nncc3C2)cc1`, for which the max response was -4.3% (inactive).
Under `COc1ccc(C2C=C(C)Oc3c2c(=O)oc2ccccc32)cc1OC` (stereo not given) stands 1.36% (inactive).
Under `CCC(=O)c1ccc(OCC(=O)N2CCN(CC(=O)Nc3ccc(C)cc3)CC2)cc1` stands 1.24% (inactive).
Under `O=C(N/N=C/c1c(O)n(Cc2ccccc2)c(=O)[nH]c1=O)c1ccccc1` stands -53.6% (active).
On to `O=c1[nH]c2ccccc2n1C1CCN(C(c2ccccc2)c2nnnn2Cc2ccccc2)CC1` (stereo not given), for which the max response is -4.66% (inactive).
Under `CCOC(=O)c1cccc(C2=C(CNC(=O)c3ccncc3)[C@H]3CC[C@@H](C2)N3Cc2ccccc2)c1` stands -3.84% (inactive); under `O=C(CN1CCCC1=O)NCCc1ccccc1`, 1.78% (inactive).
Under `O=C1NC(=O)N(Cc2ccco2)C(=O)/C1=C\c1cccn1CCOc1ccccc1` stands -24.2% (inactive); under `CC(=O)NCC1=C(c2ccc3ccccc3c2)C[C@@H]2CC[C@H]1N2Cc1ccco1`, -10.1% (inactive).
Under `C=CCN(CC=C)C(=O)Nc1ccc(OCC)cc1` stands -4.12% (inactive); under `O=C(O)CCn1cc(C=C2C(=O)NC(=S)NC2=O)c(-c2cccc(Br)c2)n1`, -58.5% (active); under `CCOC(=O)[C@]12Cc3ccccc3[C@H]1N(C1CCCCC1)C(=O)c1cc(OC)ccc12`, -1.4% (inactive).
As for `CC/C(=N\NC(=O)c1ccccc1O)c1c(O)n(Cc2ccccc2)c(=O)[nH]c1=O`, the max response is -90.3% (active).
Under `Cc1c(C(=O)O)cccc1-n1c(C)cc(/C=C2\C(=O)NC(=O)N(c3ccc4c(c3)OCO4)C2=O)c1C` stands -18.8% (inactive); under `COc1ccc(-n2nnnc2C(c2cccc3ccccc23)N2CCC(n3c(=O)[nH]c4ccccc43)CC2)cc1` (stereo not given), 0.885% (inactive); under `c1cc2c(c(NC3=NCCCS3)c1)CCCC2`, -10.3% (inactive).
Regarding `O=C1NC(=O)N(Cc2ccco2)C(=O)/C1=C\c1ccc(-c2ccc(F)cc2)o1`, the max response was -73.5% (active).
As for `Cc1cccc(N2C(=O)NC(=O)/C(=C\c3cnn(-c4ccccc4)c3)C2=O)c1`, the max response is -69.1% (active).
Regarding `CC(C)CN1Cc2cc(N3CCCCC3)ccc2-n2nncc2C1`, the max response was -0.0123% (inactive).
Under `COc1ccc(N2C(=O)/C(=C/c3ccco3)C(=O)NC2=S)cc1` stands -103% (active); under `CSCCC(c1nnnn1C(C)(C)C)N1CCC(n2c(=O)[nH]c3ccccc32)CC1` (stereo not given), 8.06% (inactive).
Under `COc1cc(C(=O)N2Cc3ccc(Br)cc3-n3nncc3C2)cc(OC)c1OC` stands -0.882% (inactive); under `O=C1NC(=O)N(CCc2ccc(F)cc2)C(=O)/C1=C/C=C/c1ccccc1`, -26.8% (inactive).
Under `COc1cccc(N2C(=O)NC(=O)/C(=C\c3cn(C)c4ccccc34)C2=O)c1` stands 5.95% (inactive); under `O=C(NC1CCCCC1)N1Cc2cc(N3CCCCC3)ccc2-n2nncc2C1`, -0.829% (inactive).
